# Data from ChEMBL document CHEMBL3988442, “University of Dundee, Small-Polar-MMV Screening Library” (2021).
# How the values were obtained:
# [1] = molecular target: T1, Aspartate--tRNA(Asp/Asn) ligase (Mycobacterium tuberculosis (strain ATCC 25618 / H37Rv)) (UniProt P9WFW3); assay: Assay for Asp RNA synthetase-1 from Mycobacterium tuberculosis; type: functional; design: scale not given: direction of the effect not stated beside the values; details: 30 µM; note: in the data most compounds retested in dose-response had high values
# T1 sequence (whole entry): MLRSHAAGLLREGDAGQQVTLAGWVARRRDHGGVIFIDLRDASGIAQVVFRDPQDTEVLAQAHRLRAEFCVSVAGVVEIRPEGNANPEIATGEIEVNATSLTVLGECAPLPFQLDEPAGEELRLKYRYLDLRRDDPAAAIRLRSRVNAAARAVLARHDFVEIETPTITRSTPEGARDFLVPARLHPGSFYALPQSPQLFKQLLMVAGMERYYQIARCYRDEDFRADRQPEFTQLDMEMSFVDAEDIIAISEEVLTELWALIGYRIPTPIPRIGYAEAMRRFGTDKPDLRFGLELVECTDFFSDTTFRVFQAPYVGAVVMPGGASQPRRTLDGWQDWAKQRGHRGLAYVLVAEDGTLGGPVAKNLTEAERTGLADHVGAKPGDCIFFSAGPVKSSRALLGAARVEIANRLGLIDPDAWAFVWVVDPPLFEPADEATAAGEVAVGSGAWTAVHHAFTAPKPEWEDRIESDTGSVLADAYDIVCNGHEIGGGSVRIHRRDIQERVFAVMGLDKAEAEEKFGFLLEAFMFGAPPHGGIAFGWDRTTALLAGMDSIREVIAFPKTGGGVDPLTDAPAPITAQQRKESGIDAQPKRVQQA
# [2] = molecular target: Shiga toxin 2 (Escherichia coli O157:H7) (UniProt P09385+P09386); assay: E. coli 0.157:H7 Shiga Toxin SOP - stx2 screening assay; type: functional; design: scale not given: direction of the effect not stated beside the values; details: 30 µM
Compound,Percent Effect [1],Percent Effect [2]
CN(Cc1cn2c(n1)CN(C1CCOC1)CC2)Cc1ccco1 (centres undefined),4.4%,-24.2%
O=C(Nc1cccc2c1CCCC2)C1CCCN1c1nccs1 (centres undefined),2.28%,-43.4%
CCNC(=O)c1nnc2ccc(N3CCOCC3)cc2n1,0.9%,-20.2%
Cc1nc(-c2ccccc2)n(CC(=O)NCC(C)C)n1,-3.61%,22%
COCC1COCCC12CCN(C(=O)CCc1ccccc1)CC2 (centres undefined),3.96%,-14.9%
COc1cccc2c1OCC(C(=O)N1CCC(N3CCOC3=O)CC1)C2 (centres undefined),-3.21%,17%
CC(C)CCn1c(=O)nc2n1C(=O)N(c1ccc(F)cc1)C2,-0.24%,-15.1%
COCC1CC2(CCN(Cc3cnn(C)c3)CC2)CN1C(C)C (centres undefined),10.7%,-9.26%
Cn1ccnc1CN1CCC2(CC1)CC(Oc1cccnc1)C2,0.874%,-18.2%
N#CCCCS(=O)(=O)N1CCCC1CC(=O)c1cccs1 (centres undefined),0.747%,12%
COCc1ncn2c1CN(C(=O)C1CC=CC1)CC2,1.48%,0.0561%
O=C(c1cccn1Cc1cccs1)N1CCN(C(=O)C2CC2)CC1,4.89%,-4.84%
CC(C)(C)c1nc(CN2CCCC2Cn2cccn2)no1 (centres undefined),-2.09%,-50.8%
CCCc1nc(C)cc(N2CCC3(CCC(=O)N(CCOC)C3)CC2)n1,-4.22%,-2.13%
CC(C)c1nn(C)c(Cl)c1CNCc1ccc2c(c1)OCCO2,5.79%,32.9%
COC(=O)c1ccc(C2CC(=O)Oc3cc(C)[nH]c(=O)c32)cc1 (centres undefined),-5.75%,-8.85%
Cc1oc(C(=O)O)cc1S(=O)(=O)Nc1cc(Cl)ccc1F,-2.58%,17.5%
O=C(NCC1CCOC1)c1csc(-c2ccco2)n1 (centres undefined),2.85%,-11.7%
COc1cccc(-n2nnc(C(=O)N3CCNC(=O)C3)c2C)c1,-6.06%,-7.95%
CCS(=O)(=O)CCN1CCC(N(C)Cc2noc(C(C)C)n2)C1 (centres undefined),0%,-10.7%
CN1CC(=O)N(c2ccsc2)CC12CCN(S(C)(=O)=O)C2 (centres undefined),-0.605%,0.893%
Cn1ccnc1COc1ccc(CO)cc1,1.33%,-14.5%
CC(C)C(=O)NCC(=O)N(C)C1CCCN(CCc2ccccc2)C1 (centres undefined),-0.948%,-14.4%
CN(CC1CCCO1)C1CCN(CCc2ccccn2)CC1 (centres undefined),3.12%,-6.44%

Compound,Percent Effect [1],Percent Effect [2]
CNS(=O)(=O)CCCN1CCCC1c1noc(C2CC2)n1 (centres undefined),-2.37%,4.89%
Cc1nc(C2CCCN(C(=O)CCCn3ccnc3C)C2)no1 (centres undefined),-1%,14.1%
Cc1ccc(Nc2nccc(C3CN(CC(N)=O)C3)n2)nc1,-1.29%,-33.3%
Cc1cc(=O)n(CC(=O)NCC2CCCO2)c(-c2ccc(F)cc2)n1 (centres undefined),5.94%,-51.4%
OC[C@H]1CC[C@]2(CC1)CN(Cc1ccccc1F)Cc1ccccc1O2,-2.81%,20.1%
O=C(Cn1cnc(-c2ccccc2)cc1=O)Nc1ccncc1,-2.03%,-36.3%
CC(C)c1ncc2c(n1)CN(Cc1nc(-c3cccs3)no1)CC2,0.321%,13.1%
CCOCCCNC(=O)c1nn(CC)cc1Cl,-5.87%,-47.7%
Cc1cccc(CN2C(=O)CCC23CCN(Cc2cccn2C)CC3)n1,0.796%,0.0983%
CN(C)C(=O)CN1C[C@@H]2CC[C@H](C1)N(Cc1cc(F)ccc1F)C2,-0.16%,-37.1%
CCn1cc(CN2CCCn3nc(CCC(=O)NCCO)cc3C2)cn1,0.624%,-51%
Cc1nccn1C1CCCN(C(=O)c2ccc(N(C)C)nc2)C1 (centres undefined),-1.91%,26%
CC(NC(=O)NCCCn1cncn1)c1ccc2c(c1)OCCO2 (centres undefined),0.175%,17.4%
CC(C)n1[nH]c(=O)c2c1NC(=O)CC2c1ccc2ncccc2c1 (centres undefined),-3.5%,-15.3%
C=C(C)CN(Cc1cccc(O)c1)C1CCC(O)CC1 (centres undefined),5.8%,18.1%
Cn1cc(CN2CC[C@H](O)[C@@H]2Cc2ccncc2)cn1,-1.6%,-6.08%
CCOCCn1nc(C)cc1C(=O)N1CCOCC(CO)C1 (centres undefined),-1.08%,-28%
O=C(NCCn1ccc(-c2ccccn2)n1)c1ccncc1,-6.73%,-58.6%
Cc1nc(C2CCCN2Cc2nnc(C3CC3)o2)no1 (centres undefined),1.34%,20%
COc1cc(C)nc(N2CCN(C(=O)CCn3cc(C)cn3)CC2)n1,-3.63%,12%
CN(C)C(=O)c1ccc2c(c1)N(C)C(CC(=O)NCCC(C)(C)C)CO2 (centres undefined),0.279%,5.86%
O=C1CC(c2ccsc2)c2c(n(C3CCOCC3)[nH]c2=O)N1 (centres undefined),-2.53%,-30.3%
COc1ccc(C(=O)N2CCCCC2c2nc(C)cs2)nn1 (centres undefined),-4.46%,-31.3%
